Assay results as given in PubChem BioAssay (NCATS).
Inconclusive results are not listed. The source made the active and inactive calls. Calls follow the shape of the dose curve; as a rule, active = well fitted inhibition curve with a large enough effect; inconclusive = small, poorly fitted or top-dose-only effect; inactive = no such curve, though single readings can be large or run the other way.

Target: Cytochrome P450 2C9 (Homo sapiens) (UniProt P11712)
Assay: qHTS Assay for Inhibitors and Substrates of Cytochrome P450 2C9 (AID 883); also: nearly all actives have a fitted effect of over 60% in size
Conditions: recombinant CYP2C9, luciferin-H luminescence, 60 min; series mostly up to 57.1 µM
Procedure: NIH Molecular Libraries Screening Centers Network [MLSCN] NIH Chemical Genomics Center [NCGC] MLSCN Grant: None NCGC Assay Overview: The P450 gene superfamily is involved in the metabolism and clearance of xenobiotics. This assay used human CYP2C9 to measure the hydroxylation of deoxyluciferin (Luciferin-H; P450 Glo-Buffer) to luciferin. The luciferin is then measured by luminescence after the addition of a luciferase detection reagent. Luciferin-H concentration in the assay was equal to its Michaelis constant KM for CYP2C9. Inhibitors and some substrates limit the production of luciferin, and decrease measured luminescence.
NCGC Assay Protocol Summary: Two uL of enzyme and substrate mix (final concentrations: 10nM CYP2C9, 100uM Luciferin-H, 25mM KPO4) were dispensed into a white, solid bottom 1536-well microtiter plate. 23nL of compound was transferred by a pin tool. The plate was incubated at 37C for 10 min. Two uL of an NADPH regeneration solution (Promega supplied reagent) was dispensed and the reaction was allowed to continue for 60 min at 37C. Then the reaction was stopped by reconstituted P450 Glo-Buffer. After another 20 min of incubation the plate was read on the ViewLux (Perkin Elmer) at 60 sec exposure and 2x2 binning. This protocol was carried out with Promega-Glo reagents and further information can be found at http://www.promega.com/tbs/tb325/tb325.pdf. Data were normalized to the to AC100 inhibition (57uM sulphaphenazole). Keywords: P450, CYP2C9, Luciferase, MLSMR, MLSCN, NIH Roadmap, qHTS, NCGC
% is scaled to controls: 0 for no effect and ±100 for the full control effect; potency is read from the fitted curve at half-maximal effect.

Chain of Cytochrome P450 2C9 (Homo sapiens) (P11712 whole entry, looked up): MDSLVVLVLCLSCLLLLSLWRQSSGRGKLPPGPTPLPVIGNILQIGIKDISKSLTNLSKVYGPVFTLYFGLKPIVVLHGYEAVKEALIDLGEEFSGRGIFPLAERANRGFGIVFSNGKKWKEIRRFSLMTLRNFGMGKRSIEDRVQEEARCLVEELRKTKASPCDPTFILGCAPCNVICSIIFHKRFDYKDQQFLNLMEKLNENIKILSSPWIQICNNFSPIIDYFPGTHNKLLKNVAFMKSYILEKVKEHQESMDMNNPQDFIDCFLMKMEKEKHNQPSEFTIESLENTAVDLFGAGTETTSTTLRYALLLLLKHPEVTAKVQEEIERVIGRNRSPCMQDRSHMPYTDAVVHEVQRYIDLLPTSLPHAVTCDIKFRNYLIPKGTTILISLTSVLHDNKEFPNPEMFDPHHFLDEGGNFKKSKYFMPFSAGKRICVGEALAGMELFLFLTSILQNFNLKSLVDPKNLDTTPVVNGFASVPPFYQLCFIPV

Row | SMILES | activity change, negative = inhibition | Potency
1 | NNc1c(C(N)=O)c2c(N)ncnc2n1[C@@H]1O[C@H](CO)[C@@H](O)[C@@H]1O | -2.73% [at 11.4 µM] (inactive) | 
2 | O=C(Nc1cc[c]([Sb](=[O])([OH])[OH])cc1)c1ccccc1 | 2.5% [at 11.4 µM] (inactive) | 
3 | CSC([N-]/N=C/c1cccc(C)n1)=[S]=[Cu].CS[C@H]([S-])[N-]/N=C/c1cccc(C)n1 |  | 251 nM (active)
4 | C[C@@H]1O[C@H]1P(=O)(O)O |  | inactive
5 | C[C@H](Br)CN(C[C@H](C)Br)c1ccc2c(c1)Cc1ccccc1-2 |  | 3160 nM (active)
6 | O=C(O)CN1CCN(CC(=O)O)CC(=O)[O][Hg][O]C(=O)C1 |  | 1260 nM (active)
7 | O=C(O)c1cc[c]([Hg][S]c2ncnc3nc[nH]c23)cc1 |  | 1260 nM (active)
8 | N[C@H](Cn1oc(=O)[nH]c1=O)C(=O)O |  | inactive
9 | Cc1ccc(OP(=O)(Oc2ccc(C)cc2)N2C=Cc3ccccc3[C@H]2C#N)cc1 | 45.9% [at 11.4 µM] (inactive) | 
10 | N[C@H](Cn1cc(I)c(=O)[nH]c1=O)C(=O)O |  | inactive
11 | CC(=O)c1c(O)c(C)c(O)c(Cc2c(O)c3c(c(C(=O)/C=C\c4ccccc4)c2O)OC(C)(C)C=C3)c1O |  | 631 nM (active)
12 | CC(=O)[C@@H]1CC[C@H]2[C@H]3CC[C@H]4C[C@@H](O)CC[C@]4(C)[C@@H]3CC[C@]12C |  | 2000 nM (active)
13 | N=C(N)SCc1ccc(Cl)c2ccccc12 (tested in a mixture with another compound) |  | 3980 nM (active)
14 | CC(C)[C@@]1(NC(=O)[C@H]2C[C@H]3c4cccc5[nH]cc(c45)C[C@@H]3N(C)C2)O[C@]2(O)[C@H]3CCCN3C(=O)[C@H](Cc3ccccc3)N2C1=O |  | 2510 nM (active)
15 | C[C@@H](O)CN(CCN(C[C@@H](C)O)C[C@@H](C)O)C[C@@H](C)O.O=[N+]([O-])O.[Cu] |  | 794 nM (active)
16 | Cc1ccc(NC(=[OH+])c2cc3ccccc3cc2O)c(C)c1.Cc1ccc(NC(=[OH+])c2cc3ccccc3cc2O)c(C)c1.[Ni] |  | 3160 nM (active)
17 | CC1=NN(c2ccccc2)C(=O)[C@@H]1N=Nc1ccc([As](=O)(O)O)c(O)c1 |  | 3160 nM (active)
18 | O=C(C[C@H](c1ccccc1)c1c(O)c2ccccc2oc1=O)c1ccccc1 |  | 631 nM (active)
19 | O=C(O)[C@H]1CCN1 |  | inactive
20 | CN[C@H]1[C@H](C)O[C@@H](O[C@@H]2C/C=C(/C)C/C(C)=C\C=C/CC[C@@H](C)CNC(=O)/C=C\C=C/[C@H]2C)C[C@@H]1O | -5.72% [at 11.4 µM] (inactive) | 
21 | O=C(O)C(O)(c1ccc(-c2ccccc2)cc1)c1ccc(-c2ccccc2)cc1 |  | 3160 nM (active)
